Bcl-XL Bim block = inhibitors of Bim-Bcl-XL interaction, human; inhibition, % at 10 µM; AID 1007; Q07817; hit rate 0.04% among 190,000; Bim peptide-Bcl-XL binding, bead flow cytometry, fluorescence
Target sequence (Q07817 whole entry, looked up): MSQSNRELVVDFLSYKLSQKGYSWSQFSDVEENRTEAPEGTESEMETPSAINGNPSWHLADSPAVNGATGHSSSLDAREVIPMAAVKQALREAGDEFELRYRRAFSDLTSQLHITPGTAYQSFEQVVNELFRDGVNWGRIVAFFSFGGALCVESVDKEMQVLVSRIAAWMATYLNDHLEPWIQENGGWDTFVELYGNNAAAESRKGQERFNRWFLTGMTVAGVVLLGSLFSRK
Bim-Bfl-1 = inhibitors of Bim-Bfl-1 interaction, human; Q16548; hit rate 0.12% among 190,000; AID 1008; inhibition, % at 10 µM; Bead-based flow cytometry, Bim-Bfl-1 binding inhibition
Target sequence (Q16548 whole entry, looked up): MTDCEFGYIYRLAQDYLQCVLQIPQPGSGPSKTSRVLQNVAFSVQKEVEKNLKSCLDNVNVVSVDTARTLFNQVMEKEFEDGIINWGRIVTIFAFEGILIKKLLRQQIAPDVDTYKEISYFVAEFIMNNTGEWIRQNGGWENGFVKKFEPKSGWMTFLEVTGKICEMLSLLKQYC
Bcl-W Bim block = human Bim-Bcl-W interaction inhibition; Q92843; bead-based flow cytometry, Bim peptide-Bcl-W binding; inhibition, % at 10 µM; hit rate 0.02% among 190,000; AID 952;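 further: higher means less fluorescent Bim peptide bound to Bcl-W beads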
Bim-Bcl-B = human Bim-Bcl-B interaction inhibition; Q9HD36; hit rate 0.073% among 190,000; bead-based flow cytometry, Bim peptide-Bcl-B binding; inhibition, % at 10 µM; AID 951
Bcl-2 Bim block = inhibitors of Bim-Bcl-2 interaction, human; P10415; Bead-based flow cytometry, Bim peptide-Bcl-2 binding; inhibition, % at 10 µM; hit rate 0.06% among 190,000; AID 950; in the data active means inhibition above about 40%
PKD1 kinase inh = inhibitors of human PKD1 kinase | Q15139 | hit rate 0.056% among 200,000 | PKD1 kinase fluorescence polarization assay | inhibition, % (test concentration not listed); in the data active means inhibition above about 50%
FP interf 140K = counter-screen for PKD inhibitors: fluorescence polarization interference | 85 tested, under 10 active | PKD1 FP assay interference counter-screen | inhibition, % at 10 µM | shares compounds with PKD1 kinase inh; call rule not given here
Large screens that a line does not name were inactive (follow-up assays come after a bar, where shown). Only some compounds are listed: those with a hit (about 0.24% of all), similar ones and a draw of the others. Unless noted, no stated cut-off is given here; in the data, active means inhibition above about 40%.

Cn1c(=O)[nH]c(=O)c2c1nc(NC1CCCCC1)n2CC(=O)NC1CCCCC1	PKD1 kinase inh 101 | FP interf 140K inactive
Cn1c(=O)c(NCCO)c2c3c(cccc31)C(=O)c1ccccc1-2	PKD1 kinase inh 144 | FP interf 140K 100
O=C(Nc1ccccc1)O/N=C(\c1ccccc1)c1ccccn1	none
CCOc1ccc2noc3c2c1C(=O)c1ccccc1-3	PKD1 kinase inh 97 | FP interf 140K 62
CC(C(=O)N1CCN(c2ccc(Cl)cc2)CC1)c1ncc(C(F)(F)F)cc1Cl (centres undefined)	none
Cc1ccc(NC(=O)c2cccc(OCc3c(C)noc3C)c2)cc1	none
O=C1c2ccccc2-c2onc3ccc(NCc4ccco4)c1c23	Bcl-XL Bim block 76, Bim-Bfl-1 40, Bcl-W Bim block 70, Bim-Bcl-B 41, Bcl-2 Bim block 48, PKD1 kinase inh 60 | FP interf 140K inactive
Cn1c(OCc2cccnc2)nc2c1c(=O)n(Cc1ccc(Br)cc1)c(=O)n2C	PKD1 kinase inh 97 | FP interf 140K inactive
Cc1c(C(=O)N/N=C/c2ccc(O)c(Br)c2)sc(N)c1C#N	PKD1 kinase inh 76 | FP interf 140K inactive
CCOC(=O)N1CCC(NS(=O)(=O)c2cc(Br)cc3c2N(C(=O)CC)CC3)CC1	PKD1 kinase inh 66 | FP interf 140K inactive
O=S(=O)(c1cccc2cnccc12)N1CCCNCC1	PKD1 kinase inh 104 | FP interf 140K inactive
O=C(O)CNC(=O)c1ccc(S(=O)(=O)N2CCOCC2)cc1	none
CCO[C@@H]1OC(C(=O)O)=C[C@H](C2CC2)[C@H]1CCCO	none
O=C(Nc1ccccc1Cl)ON=C1c2ccccc2-c2ccccc21	PKD1 kinase inh 61 | FP interf 140K inactive
CCOc1cccc(C2C(C(=O)c3ccc(C)o3)=C(O)C(=O)N2c2nccs2)c1 (centres undefined)	PKD1 kinase inh 88 | FP interf 140K 71
CCOC(=O)c1[nH]c2cc(OC)c(OC)cc2c1NC(=O)CN1CCN(C)CC1	PKD1 kinase inh 76 | FP interf 140K inactive
O=S(=O)(NC1CCCCC1Oc1ccccc1)c1ccccc1 (centres undefined)	none
O=C(CCC(=O)N1CCN(S(=O)(=O)c2ccc(Cl)cc2)CC1)Nc1cccc(Br)c1	none
OCCC1CN(Cc2cccn2-c2ccccn2)CCN1Cc1ccccc1 (centres undefined)	none
COc1cccc(C2CC(c3cccs3)=NN2S(C)(=O)=O)c1 (centres undefined)	none
COC(=O)Cc1ccc(NC(=S)N2CCN(c3ccc(OC)cc3)CC2)cc1	none
Cc1nnc(NC(=O)CSc2ccc3nnc(-c4ccccn4)n3n2)s1	none
C=CCn1c(SC(C)C(=O)NCc2ccc3c(c2)OCO3)nnc1C1CCCCC1 (centres undefined)	PKD1 kinase inh 97 | FP interf 140K inactive
O=C(Nc1cccc([N+](=O)[O-])c1)C12CC3CC(C1)CC(n1cnc([N+](=O)[O-])n1)(C3)C2	PKD1 kinase inh 62 | FP interf 140K inactive
O=C(Nc1ccccc1)ON=C1c2ccccc2-c2ccccc21	PKD1 kinase inh 51 | FP interf 140K inactive
CCCCNc1c2c3c(cccc3n(C)c1=O)C(=O)c1ccccc1-2	none
CC(C)CN1CCNC(=O)C1CC(=O)NCc1cnn(-c2cccc(F)c2)c1 (centres undefined)	none
CCN1/C(=C/C(C)=O)Sc2ccc(OC)cc21	PKD1 kinase inh 78 | FP interf 140K inactive
CCCCCC1=CCC/C1=N\NC(=O)c1ccc2c(c1)OCO2	none
CCN1CCCC1CN(Cc1cc2ccc(C)c(C)c2[nH]c1=O)C(=O)Nc1ccccc1OC (centres undefined)	none
O=C(Nc1ccsc1C(=O)NC1CC1)c1ccccc1	PKD1 kinase inh 50 | FP interf 140K inactive
COc1ccc(S(=O)(=O)NC2CCCCC2)c(C)c1C	none
CCOC(=O)c1[nH]c2ccc(C)cc2c1NC(=O)CN1CCCCC1	none
COc1cc(/C=N/NC(=O)c2sc(N)c(C#N)c2C)ccc1O	none
O=c1nccc(NCc2ccco2)[nH]1	none
CCCNC(=O)CN(c1ccc(F)cc1)S(=O)(=O)c1ccc2c(c1)OCCO2	PKD1 kinase inh 56 | FP interf 140K inactive
COC(=O)c1cccc2c1-c1ccccc1/C2=N/O	PKD1 kinase inh 70 | FP interf 140K inactive

Screening results from PubChem BioAssay.
